Measured values as given in the supplement of paper PMC3334620.
Over roughly 33,000 sequences, “E-score (-0.5 to 0.5)” has its median near -0.032; the highest 2% begin near 0.36. This is one part of a sample in which the highest values are shown more often than they occur.

What follows are sequences tested against T1, Sko1 (UniProt Q02100) (assay: PBM E-score (8-mer binding enrichment) (E-score (-0.5 to 0.5)); higher = stronger / more preferred TF binding). Details: protein concentration: 200 nM; construct: GST-full length.
T1 sequence: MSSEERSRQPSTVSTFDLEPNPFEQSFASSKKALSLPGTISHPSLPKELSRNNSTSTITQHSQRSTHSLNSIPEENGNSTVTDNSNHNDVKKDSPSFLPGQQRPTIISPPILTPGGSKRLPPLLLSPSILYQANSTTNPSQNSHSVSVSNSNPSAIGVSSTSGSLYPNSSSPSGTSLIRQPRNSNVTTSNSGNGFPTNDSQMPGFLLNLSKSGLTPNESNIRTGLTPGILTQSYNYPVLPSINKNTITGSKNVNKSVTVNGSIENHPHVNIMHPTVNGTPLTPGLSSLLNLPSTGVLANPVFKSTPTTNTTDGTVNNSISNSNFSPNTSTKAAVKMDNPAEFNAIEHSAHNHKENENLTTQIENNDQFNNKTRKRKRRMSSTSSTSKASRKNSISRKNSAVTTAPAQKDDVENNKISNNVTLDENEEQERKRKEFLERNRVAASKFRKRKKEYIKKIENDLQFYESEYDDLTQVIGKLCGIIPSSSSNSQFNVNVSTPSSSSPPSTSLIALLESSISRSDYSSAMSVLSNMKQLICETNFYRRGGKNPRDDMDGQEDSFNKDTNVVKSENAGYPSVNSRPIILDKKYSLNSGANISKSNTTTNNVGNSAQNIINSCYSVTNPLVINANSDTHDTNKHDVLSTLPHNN
How it was run: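 Masliner-normalised scans of fluorescent anti-GST signal were the basis for scoring. That signal came from GST-tagged yeast transcription factors applied at about 100-200 nM to double-stranded universal all-10-mer Agilent arrays on fresh or once-stripped slides. Each ungapped eight-base word, pooled with its reverse complement, received an E-score from the Universal PBM Analysis Suite.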

Sequence	PBM E-score
CCAGTGGG	-0.107
CGTTGAGA	0.0138
GCGACGAA	0.0338
ACCGTCAT	0.378
GATAGTCC	-0.141
CGTCAACA	0.323
AAGCGGGT	-0.268
CCGCCATC	-0.29
TAGTTCAA	0.0959
CCGTGACC	-0.28
CCGCGGGA	-0.201
ATATGACG	0.477
AGTAGTCC	0.0244
GTGTCCCA	-0.0921
AGTACATA	0.00479
GAACGACC	-0.306
CCGTAGAC	-0.135
TTACATAA	0.407
ACTGGTAT	-0.17
AGGCGTAC	0.105
AGGTCAAT	0.0656
AGATCGAA	0.0696
TATTACCA	0.227
ATGCCGTG	-0.111
CACTGCAG	-0.064

Sequence	PBM E-score
CTTCGTAA	0.287
ACTCGTCT	-0.0567
CGTACATA	0.378
GCAACCGC	-0.139
GTTCGTTA	0.107
AAAACGTC	0.409
CCGTAGAA	-0.14
CACGTCTG	0.23
ACACGTAG	0.433
ATTACGTG	0.487
AGGCTGCC	-0.341
GGTCACGA	-0.0631
ATGGTTGA	-0.0732
ACTACGTC	0.433
CGCCCCAC	-0.0143
ACGTCGAG	0.254
AACGTCAG	0.429
GTCATAGA	0.406
AAGTAACT	0.153
ACACTCAG	-0.0491
ACGTATCC	0.389
ACCGTACT	0.00383
GACGCACA	0.36
AGGACATC	-0.0352
CAAATATC	0.109

Sequence	PBM E-score
AACGTCTC	0.111
ACCTACGC	0.293
CGTCACTC	0.418
CCTATAGG	-0.205
ACAGAGAG	-0.274
ACAATACG	0.386
CTAATATA	0.302
AGTCGTAA	0.231
ACACGTAC	0.419
GTGCTTCA	0.0642
GCACCCGC	-0.0958
GTGCCTCA	-0.118
CGTATTAC	0.387
CGTAATCA	0.452
CAAGGCAA	-0.136
AGAAACAT	0.152
CCTACAAA	-0.0324
ACAATACT	0.151
ACGTCTTA	0.408
CCGTATAA	0.0514
AAAGGTGA	-0.09
AGGGCCAG	-0.407
GAAACGTC	0.385
CAGCATGC	-0.0382
AACGTGTA	0.247

Sequence	PBM E-score
CGAACGTC	0.238
CTTACGTC	0.459
CATTGACG	0.412
AATGACGC	0.478
CCTGTGTA	-0.0155
ACCCACGC	-0.0576
ATTCAGCA	0.00168
AGAATGAC	0.377
ACTTCGGC	-0.00736
CGTGCGAC	0.0911
ATGCGTAC	0.291
ACGTTTAT	0.388
ACGTAGAA	0.434
TAACGCCA	0.144
AACGTTAT	0.368
CGCCTACC	-0.145
GTGACGAA	0.446
AGTCATAA	0.0121
TGACATCA	0.466
CATGACAA	-0.00914
ACCTGCAT	-0.13
AGGTGACA	0.118
CGAAAAGA	0.163
GAAGTATC	0.0123
ATCATACA	0.257

Sequence	PBM E-score
GCTACGAA	0.239
CTGTAATA	0.042
CACATACG	0.276
AGTATGCA	-0.0795
GTGTAATA	0.221
ATTGCGTC	0.414
CGTGCAAG	0.0462
GCATCATA	0.366
CTAATGAC	0.299
CGCTGACG	0.389
AATCACGC	0.205
ACGCAATA	0.45
CTACGAAC	0.0886
AATTACCA	0.151
CTGACATC	0.21
CTTAAGCA	-0.0027
CTGTGCGC	-0.113
GAAGTCGC	-0.139
CTGACGGC	-0.167
AATATGAT	0.254
CGGTGACC	-0.172
CTCCGCCC	-0.254
GCGATGAA	-0.0296
GAAAAGGA	-0.0667
AATTGCGG	-0.172

Sequence	PBM E-score
CTGGCGCC	-0.181
CAACGTAG	0.354
GAGGTAAC	0.0793
ACTCTTCC	-0.0697
AGCGTATC	-0.0128
CCGTAGTA	-0.0427
CCACGTGG	0.177
GTTTTGTA	0.262
AACTTAGC	0.0908
CCGTGTAG	-0.181
ACGCAACG	0.377
CTCAGGAG	-0.159
AGTAGTAC	0.173
AACGTGAC	0.277
GGCATTGA	-0.104
GACATCAC	0.382
ACAAACCA	-0.0895
AAGATATT	0.0367
CCCACGTC	0.402
ATACGTAC	0.473
CAATAGTC	-0.085
TGTCACAA	0.133
AGTCGTCG	-0.148
ACATCTAG	-0.0627
GGAACGGA	-0.185

Sequence	PBM E-score
ATTTCTTG	0.164
AACGTGCA	0.191
AGGCCCCG	-0.372
AAACGTTT	0.275
GTGTCAGA	-0.06
TAGATAGA	0.0341
CTAATCTA	0.0405
CCATTACG	0.438
ATGGCGTA	0.449
AACGTAGG	0.336
TTCGTAAA	0.32
ATTGGCAA	0.134
ATCGTAAA	0.32
TCCTTGCA	-0.292
AGGTAGGG	-0.137
GTAGCGGA	-0.0973
GACCACAA	-0.165
CTTGCGTA	0.423
ACACGTGA	0.415
GGGTGAAC	-0.114
CACCTTCG	-0.136
GTAGGGGA	-0.186
CTTAATGC	0.0192
CCAGCGTC	-0.229
AGCGTAAC	0.266
